{"source": "PubChem BioAssay (NCATS)", "note": "Inconclusive results are not listed. Values without a mark were called inactive. The source made the active and inactive calls. Calls come from the whole dose curve; as a rule, active = well fitted inhibition curve with a large enough effect; inconclusive = small, poorly fitted or top-dose-only effect; inactive = no such curve, though single readings can be large or run the other way. % is set by controls: 0 for no effect and ±100 for the full control effect; potency is the fitted concentration of half-maximal effect.", "data": [{"assay": "qHTS assay to identify inhibitors of the type 1 interferon - major histocompatibility complex class I in skeletal muscle: Counter screen cell viability and HiBit confirmation (AID 1347412); note: nearly all actives have a fitted effect of over 60% in size", "conditions": "iHSKM muscle cells + IFN-b, HiBiT or CellTiter-Glo, 24 h; HiBiT", "description": "(§1) Assay Submitter (PI): Travis B. Kinder Ph.D. & James Inglese Ph.D. Assay Development and Screening Technology Laboratory (ADST) National Center for Advancing Translational Sciences (NCATS), Rockville, MD National Institute of Health (NIH), Bethesda, Maryland Idiopathic inflammatory myopathies, collectively referred to as myositis, are a group of rare autoimmune diseases characterized by skeletal muscle inflammation, weakness, and usually accompanied by systemic pathologies of the skin, lungs, or vasculature. Current immunosuppressive therapies and glucocorticoids are often not curative and are accompanied by harsh side effects, especially in children with juvenile myositis. We initiated a drug repurposing and development program to identify more targeted, less toxic therapeutics to treat myositis. Although its cause is not known, muscle from a subset of patients have an abundance of the inflammatory type 1 interferon (IFN) and a down-stream product major histocompatibility complex class I (MHC class I), which are both thought to contribute to damage and weakness. We conducted quantitative high throughput screening on 6,576 compounds (4,679 unique) through a series of cell-based assays to identify those that inhibit the IFN-stimulated expression of MHC class I in muscle precursor cells (myoblasts). The compound identification and evaluation strategy utilized a primary screen with reporter-tagged MHC class I in genome-engineered myoblasts, ATP content counter screen for viability, HLA-ABC immunofluorescence secondary screen, and HLA-B RT-qPCR tertiary screen. The primary screen utilized CRISPR/Cas9 genome-engineering of immortalized human myoblasts, C25cl48, where a pro-luminescent reporter HiBit was fused to the C-terminus of endogenous MHC class I allele HLA-B*08:01 (HLA-B HiBit myoblasts). HiBit is an 11 amino acid fragment of NanoLuc luminescent reporter (Promega Corporation), and when complexed to the larger LgBit fragment, the reconstituted enzyme produces light in the presence of furimazine substrate (Schwinn et al., 2018). Briefly, HLA-B HiBit myoblasts were plated into 1536-well plates, treated with 4.0 ng/ml human IFN-beta and 650 inhibitory compounds identified from primary screening in a 12-point, 1:3 titration with a high final concentration of 46 uM. Compounds were pinned into duplicate plates, with one for HiBit confirmation and one for ATP content viability assay. After 24 hrs of treatment, cells were assayed by either Nano-Glo HiBiT Lytic Detection System (Promega) or CellTiter Glo (Promega), and luminescence measured by a ViewLux 1430 Ultra HTS (Perkin Elmer). References: Schwinn MK, Machleidt T, Zimmerman K, Eggers CT, Dixon AS, Hurst R, Hall MP, Encell LP, Binkowski BF, Wood K V. 2018. CRISPR-Mediated Tagging of Endogenous Proteins with a Luminescent Peptide. ACS Chem Biol 13:467-474. doi:10.1021/acschembio.7b00549\n(§2) PROTOCOL TABLE (as described by Inglese et al., 2007) SEQUENCE No. (e.g., 1, 2, 3, etc.); […] (e.g., Cells, Incubation, Reagent, etc.); VALUE; DESCRIPTION 1a; Cells; 5 uL; Use a Multidrop Combi (Thermo Scientific) to seed 300 cells/well into 16 Greiner 1536 well white/solid bottom, high base, TC plates in 5 ul/well of iHSKM growth medium (GM) without dexamethasone into columns 1+2. Add metal lids with gas-exchange holes 1b; Cells; 5 uL; Use a Multidrop Combi (Thermo Scientific) to seed 300 cells/well into 16 Greiner 1536 well white/solid bottom, high base, TC plates in 5 ul/well of iHSKM GM without dexamethasone + 4 ng/ml IFN-b into columns 3 - 48. Add metal lids with gas-exchange holes 2; Incubate; 1 hr; Incubate at 37 C, 5% CO2, 95% RH 3; Compounds; 23 nl; Use Pin Tool (Wako) to transfer DMSO control, 92 uM final digitonin cytotoxic control, ruxolitinib IFN-b inhibitor control [High Concentration = 80 uM final, 16-pt, 1:2 in duplicate], and library compounds in DMSO. […]", "values": [{"smiles": "COc1c(C)cnc(Cn2cnc3c(Cl)nc(N)nc32)c1C", "Potency": "0.222 µM (active)"}, {"smiles": "CC1(COc2ccc3c(c2)ncn3-c2ccc3cccc(N4CCC(N)CC4)c3n2)COC1", "Potency": "3.52 µM (active)"}, {"smiles": "CC(C)Oc1cc(Nc2nc(N[C@@H](C)c3ccc(F)cn3)ncc2Cl)[nH]n1", "Potency": "9.91 µM (active)"}, {"smiles": "COc1ccc(-c2cc3nccn3c(Nc3ncccc3C(N)=O)n2)cc1OC", "Potency": "7.87 µM (active)"}, {"smiles": "Cc1cccc(Nc2nc(N[C@@H]3CCCC[C@H]3N)ncc2C(N)=O)c1", "Potency": "15.7 µM (active)"}, {"smiles": "CC1(C)CC(=O)c2c(C(F)(F)F)nn(-c3ccc(C(N)=O)c(NC4CCC(O)CC4)c3)c2C1", "note": "(stereo not given)", "Potency": "0.0701 µM (active)"}, {"smiles": "COc1cc2nccc(Oc3ccc(NC(=O)Nc4ccc(F)cc4F)c(F)c3)c2cc1OC", "Potency": "8.83 µM (active)"}, {"smiles": "Cc1cnc(Nc2cccc(CN3CCOCC3)c2)nc1Nc1cccc(S(=O)(=O)NC(C)(C)C)c1", "Potency": "7.01 µM (active)"}, {"smiles": "Nc1ncnc2c1c(-c1cccc(OCc3ccccc3)c1)cn2C1CC(CN2CCC2)C1", "note": "(stereo not given)", "Potency": "22.2 µM (active)"}]}, {"assay": "qHTS assay to identify inhibitors of the type 1 interferon - major histocompatibility complex class I in skeletal muscle: Counter screen cell viability and HiBit confirmation (AID 1347412)", "conditions": "iHSKM muscle cells + IFN-b, HiBiT or CellTiter-Glo, 24 h; HiBiT; at 45.9 µM (top of the series)", "description": "as §1, §2", "units": {"activity change, negative = inhibition": "%"}, "values": [{"smiles": "CNC(=O)c1cc(Oc2ccc(NC(=O)Nc3ccc(Cl)c(C(F)(F)F)c3)c(F)c2)ccn1", "activity change, negative = inhibition": -24.1}, {"smiles": "CNC(=O)c1ccc2c(C(=Nc3cccc(CN(C)C)c3)c3ccccc3)c(O)[nH]c2c1", "activity change, negative = inhibition": -0.844}, {"smiles": "C[C@@H](NC(=O)c1ncnc(N)c1Cl)c1ncc(C(=O)Nc2cc(C(F)(F)F)c(Cl)cn2)s1", "activity change, negative = inhibition": -24.2}, {"smiles": "OC(c1cc(C(F)(F)F)nc2c(C(F)(F)F)cccc12)C1CCCCN1", "note": "(stereo not given)", "activity change, negative = inhibition": -11.4}]}, {"assay": "qHTS assay to identify inhibitors of the type 1 interferon - major histocompatibility complex class I in skeletal muscle: Counter screen cell viability and HiBit confirmation (AID 1347412)", "conditions": "iHSKM muscle cells + IFN-b, HiBiT or CellTiter-Glo, 24 h; Viability", "description": "as §1, §2", "values": [{"smiles": "CN(C)CCN(C)C(=O)c1ccc(NC(=O)Nc2ccc(-c3nc(N4CCOCC4)c4ccn(CC(F)(F)F)c4n3)cc2)cc1", "Potency": "1.11 µM (active)"}, {"smiles": "CC1(COc2ccc3c(c2)ncn3-c2ccc3cccc(N4CCC(N)CC4)c3n2)COC1", "Potency": "27.9 µM (active)"}, {"smiles": "COc1ccc(-c2ccc3ncc4c(c3c2)n(-c2ccc(N3CCNCC3)c(C(F)(F)F)c2)c(=O)n4C)cn1", "Potency": "4.43 µM (active)"}, {"smiles": "COc1cc2nccc(Oc3ccc(NC(=O)Nc4ccc(F)cc4F)c(F)c3)c2cc1OC", "Potency": "7.87 µM (active)"}]}, {"assay": "qHTS assay to identify inhibitors of the type 1 interferon - major histocompatibility complex class I in skeletal muscle: Counter screen cell viability and HiBit confirmation (AID 1347412)", "conditions": "iHSKM muscle cells + IFN-b, HiBiT or CellTiter-Glo, 24 h; Viability; at 45.9 µM (top of the series)", "description": "as §1, §2", "units": {"activity change, negative = inhibition": "%"}, "values": [{"smiles": "CNC(=O)c1cc(Oc2ccc(NC(=O)Nc3ccc(Cl)c(C(F)(F)F)c3)c(F)c2)ccn1", "activity change, negative = inhibition": 2.73}, {"smiles": "CNC(=O)c1ccc2c(C(=Nc3cccc(CN(C)C)c3)c3ccccc3)c(O)[nH]c2c1", "activity change, negative = inhibition": -1.9}, {"smiles": "Fc1ccc(CNc2ncnc3ccc(F)cc23)cc1", "activity change, negative = inhibition": 2.98}, {"smiles": "O=C1CN2Cc3c(ccc(Cl)c3Cl)N=C2N1", "activity change, negative = inhibition": -3.92}, {"smiles": "COc1ccc(-c2cc3nccn3c(Nc3ncccc3C(N)=O)n2)cc1OC", "activity change, negative = inhibition": -22.4}, {"smiles": "COc1ccc2nc3cc(Cl)ccc3c(Nc3cc(CN4CCCC4)c(O)c(CN4CCCC4)c3)c2n1", "activity change, negative = inhibition": -8.41}, {"smiles": "CC(C)(O)CC(=O)NCCn1ccc2ncnc(Nc3ccc(Oc4cccc(C(F)(F)F)c4)c(Cl)c3)c21", "activity change, negative = inhibition": -19.7}, {"smiles": "C[C@@H](NC(=O)c1ncnc(N)c1Cl)c1ncc(C(=O)Nc2cc(C(F)(F)F)c(Cl)cn2)s1", "activity change, negative = inhibition": -2.15}, {"smiles": "CNC(=O)c1cc(COc2nnc(Nc3ccc(Cl)cc3)c3ccoc23)ccn1", "activity change, negative = inhibition": -24.9}, {"smiles": "Cc1ccccc1-n1c(Cn2nc(-c3cccc(O)c3)c3c(N)ncnc32)nc2cccc(C)c2c1=O", "activity change, negative = inhibition": 7.45}, {"smiles": "CC(C)(C)c1nc(-c2cccc(NS(=O)(=O)c3c(F)cccc3F)c2F)c(-c2ccnc(N)n2)s1", "activity change, negative = inhibition": 12.8}, {"smiles": "OC(c1cc(C(F)(F)F)nc2c(C(F)(F)F)cccc12)C1CCCCN1", "note": "(stereo not given)", "activity change, negative = inhibition": -12.8}, {"smiles": "NS(=O)(=O)c1ccc(Nc2nc(OCC3CCCCC3)c3[nH]cnc3n2)cc1", "activity change, negative = inhibition": -13.9}, {"smiles": "O=C(Nc1cccc(Cl)c1)Nc1ncc(CCNc2ncnc3ccsc23)s1", "activity change, negative = inhibition": 8.48}, {"smiles": "CCc1cc(-c2n[nH]c(C)c2-c2ccc3c(c2)OCCO3)c(O)cc1O", "activity change, negative = inhibition": -3.79}, {"smiles": "CC[C@H](CC#N)OC(=O)N[C@@H](C)c1cccc(NC(=O)Nc2ccc(-c3cnco3)c(OC)c2)c1", "activity change, negative = inhibition": -7.06}, {"smiles": "CC(C)CNc1ccnc(NCc2csc(-c3ccccc3)n2)n1", "activity change, negative = inhibition": -28.7}, {"smiles": "NC1(C(=O)N[C@@H](CCO)c2ccc(Cl)cc2)CCN(c2ncnc3[nH]ccc23)CC1", "activity change, negative = inhibition": -19.1}]}]}
